The text below walks through data of paper PMC5540273 (PLoS ONE, 2017).
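Also: KINOMEscan kinase panel screen.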

The subject of the experiment is EPHB3. The following applies: concentration: 1 μM, replicates: in singlicate; n = 1.
Take `Cc1cccc(-c2nc(Nc3cccc(C(N)=O)c3)c3ccccc3n2)n1` [GW876019]: the “%Inh” value worked out at 15%. With `CC(C)(C)c1ccc(C(=O)Nc2cn3cc(-c4cccnc4)ccc3n2)cc1` the figure was 26%; with `Clc1cc(Cl)cc(Nc2ccnc(Nc3cc(Cl)cc(Cl)c3)n2)c1` [GSK175726], 10%. `COc1ccc(CNC(=O)NC2CCN(c3ccnc(Nc4cc(OC)c(OC)c(OC)c4)n3)C2)cc1` (stereo not drawn) [GSK1379748]: the “%Inh” value is 0%. In the case of `Fc1cccc(COc2nnc(-c3ccc4c(c3)CCO4)o2)c1`, the “%Inh” value was found to be 20%. Regarding `CN1C(=O)C(Nc2ccc(Cl)c(C(=O)O)c2)=C(c2ccc(Cl)cc2)C1=O` [SB-404290], the “%Inh” value is on record as 7%. With `Cn1cncc1-c1ccc2ncnc(Nc3ccc(OCc4ccccc4)cc3)c2c1` [GW320571] the figure was 23%. Consider `Nc1ncnc2[nH]c(-c3ccccc3)nc12` [AH5015], for which the “%Inh” value is on record as 16%. Regarding `Cc1nnc(-c2ccc3occ(-c4ccc(S(C)=O)cc4)c3c2)[nH]1` (stereo not drawn), the “%Inh” value is reported as 17%. Turning to `Fc1cc(Cl)ccc1Nc1ccnc2cc(I)ccc12` [GW551191], the “%Inh” value turned out to be 17%. Consider `CC(C)(C)c1ccc(C(=O)Nc2cn3cc(Cl)ccc3n2)cc1`, for which the “%Inh” value stood at 0%. Regarding `C[C@@H]1CCCCN1c1cc(-c2ccc3c(N)n[nH]c3c2)nc(N)n1` [GSK2258759], the “%Inh” value stood at 7%. As for `Cc1cccc(-c2nc(Nc3ccc4[nH]ncc4c3)c3ccccc3n2)n1` [GW857175], the “%Inh” value stood at 0%.

Consider `Cc1cccc(-c2cc(Nc3ccncc3)c3ccccc3n2)n1` [GSK223675], for which the “%Inh” value is listed as 0%. Take `COc1cc2nccc(Nc3ccc(NC(=O)c4ccc(C)cc4)c(O)c3)c2cc1OC.Cl` [GW440132]: the “%Inh” value is recorded as 12%.
